What all share (test): NCI-60 one-dose screen, 48 h (100 = growth as untreated, 0 = no growth, -100 = all killed)
The subject of one test is NCI-H23 lung. The following applies: 10 µM unless noted.
The test system of another test is NCI-H226 lung. The following applies: 10 µM unless noted.
For a further test, the system named is NCI-H322M lung. The following applies: 10 µM unless noted.
For the next test, the system named is HOP-62 NSCLC. The following applies: 10 µM unless noted.
The subject of another test is NCI-H460 lung. The following applies: 10 µM unless noted.
In the next test the test system is A549/ATCC NSCLC. The following applies: 10 µM unless noted.
The next test relates to COLO 205 colon. The following applies: 10 µM unless noted.
The next test has as its system HOP-92 NSCLC. The following applies: 10 µM.
The next test concerns NCI-H522 lung. The following applies: 10 µM.
The test system of a further test is 786-0 renal. The following applies: 10 µM unless noted.

The panel holds about 83,000 compounds, 20% with a hit somewhere; the sample as a whole holds those more often.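 Percent growth is the endpoint: 0 to 100 indicates growth inhibition (40 means 60% inhibition), 0 means no net growth, and negative values indicate cell death.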 Unmarked numbers belong to inactive results. Activity calls are given as the source filed them. How the source made its calls: active means growth percent below 10; inactive means the rest.

Experimental findings from PubChem BioAssay (NCI) are described below.

`O=C(CBr)OCc1ccc([N+](=O)[O-])o1`: the growth with NCI-H23 lung was 97.2%; with NCI-H226 lung it was 104%; in the test with NCI-H322M lung, 132%; with HOP-62 NSCLC it was 96.8%; in the test with NCI-H460 lung, 91.6%; in the test on A549/ATCC NSCLC, 100%. For the same molecule, the growth with COLO 205 colon was 100%.
On to `C/C=C(/C)C(=O)OC1C=C(CO)C(=O)C(OC(=O)/C(C)=C\C)C1C(C)C` (stereo not given), for which the growth in the test on NCI-H23 lung is -66.3% (active); with NCI-H226 lung, -0.591% (active); in the test with NCI-H322M lung, -90.3% (active); with HOP-62 NSCLC, -31.4% (active); with HOP-92 NSCLC, -72.8% (active); with NCI-H522 lung it was -52.8% (active). Besides, the growth was -9.36% (active) in the test on A549/ATCC NSCLC and -88.6% (active) with 786-0 renal.
With `CCN(CC)CCNc1ncnc2c1cnn2-c1ccc(Cl)cc1`, the growth in the test with NCI-H23 lung was 76.5%; with NCI-H226 lung, 100%; in the test on NCI-H322M lung it was 92.8%; in the test on HOP-62 NSCLC, 114%; with NCI-H460 lung, 85%; with 786-0 renal it was 106%. Further, the growth in the test with COLO 205 colon was 15.9%.
Take `CCC(C)(CC)c1ccc(O)c(C)c1`: the growth is 98.9% in the test with NCI-H23 lung; 98% with NCI-H226 lung; 94.4% with NCI-H322M lung; 101% with HOP-62 NSCLC; 105% in the test on NCI-H460 lung; 94.8% in the test on 786-0 renal. The growth in the test on COLO 205 colon is 105%.
Take `C=C(C)C(C(=O)OCC)(C(=O)OCC)C(C)C`: the growth in the test with NCI-H23 lung is 114%; in the test with NCI-H226 lung it was 109%; with NCI-H322M lung, 111%; with HOP-62 NSCLC, 108%; in the test with NCI-H460 lung, 106%; in the test with A549/ATCC NSCLC, 96.5%. Further, the growth in the test with 786-0 renal was 103%; in the test on COLO 205 colon it was 117%.
As for `Cc1ccc(C(=O)Nc2ccc(CN3CCN(C)CC3)c(C(F)(F)F)c2)cc1C#Cc1cnc(N)c2ccc(F)cc12`, the growth was -77.3% (active) in the test with NCI-H23 lung; -45.5% (active) in the test with NCI-H226 lung; -99.3% (active) in the test on NCI-H322M lung; -68.8% (active) with HOP-62 NSCLC; -90.3% (active) in the test on HOP-92 NSCLC; -75.1% (active) with NCI-H522 lung. In addition, the growth in the test with A549/ATCC NSCLC was -87.5% (active); in the test with 786-0 renal, -85.3% (active).
`CCCCCCNC(=O)Oc1ccc(/C(=C(/C)Cc2ccc(OC)cc2)c2ccc(OCCN(C)C)cc2)cc1`: the growth is 82.5% with NCI-H23 lung; 85.7% in the test with NCI-H226 lung; 86.5% with NCI-H322M lung; 74.6% in the test on HOP-62 NSCLC; 46% in the test on HOP-92 NSCLC; 60% with NCI-H522 lung. Besides, the growth in the test on A549/ATCC NSCLC was 54%; with 786-0 renal, 59.4%; in the test with COLO 205 colon it was -60.4% (active).
Regarding `Ic1ccc(SSc2ccc(I)cc2)cc1`, the growth with NCI-H23 lung is 98%; in the test with NCI-H226 lung it was 90.6%; in the test with NCI-H322M lung, 100%; in the test on HOP-62 NSCLC it was 108%; with HOP-92 NSCLC, 90.7%; in the test with NCI-H522 lung, 86.7%. In addition, the growth in the test on A549/ATCC NSCLC was 74.1%; in the test on 786-0 renal it was 92.6%.
Regarding `COc1ccc2c(N)ncc(C#Cc3cc(C(=O)Nc4ccc(CN5CCN(C)CC5)c(C(F)(F)F)c4)cnc3C)c2c1`, the growth was -30.3% (active) in the test on NCI-H23 lung; 55% with NCI-H226 lung; 31.6% with NCI-H322M lung; 45.3% with HOP-62 NSCLC; 1.06% (active) in the test with HOP-92 NSCLC; -38.3% (active) in the test on NCI-H522 lung. The results for the growth in the test with A549/ATCC NSCLC and with 786-0 renal were -68.6% (active) and -55.6% (active), respectively.
Take `O=C(Nc1cccc(Cn2c(=O)[nH]c3ccc(Oc4ncccn4)cc3c2=O)c1)c1ccc(Cl)cc1`: the growth was 46.9% with NCI-H23 lung; 34.6% in the test with NCI-H226 lung; 61.5% in the test on NCI-H322M lung; 55.2% in the test on HOP-62 NSCLC; 52.8% in the test on HOP-92 NSCLC; 50.5% in the test on NCI-H522 lung. For the same molecule, the growth in the test on A549/ATCC NSCLC is 46.9%; in the test on 786-0 renal it was 70.5%.
For the molecule `CCCCN(CCC)CCCCCCCCCCN1CCCc2ccccc21`, the growth in the test with NCI-H23 lung was 71.5%; in the test with NCI-H226 lung, 99.5%; in the test on NCI-H322M lung, 99.4%; with HOP-62 NSCLC it was 92.5%; in the test on HOP-92 NSCLC, 48.8%; with NCI-H522 lung, 62%. The figures for the growth with A549/ATCC NSCLC, in the test with 786-0 renal and in the test on COLO 205 colon were 97.3%, 88.8% and 91.7%, respectively.
Regarding `OC(c1ccccc1)(c1ccccc1)C(F)(F)F`, the growth with NCI-H23 lung is 97.4%; with NCI-H226 lung, 112%; with NCI-H322M lung, 116%; with HOP-62 NSCLC, 102%; in the test with HOP-92 NSCLC, 95.7%; in the test on NCI-H522 lung, 84.6%. The growth was 99.1% in the test with A549/ATCC NSCLC, 106% in the test on 786-0 renal and 107% in the test with COLO 205 colon.
Take `CCN(CCO)CCNc1ccc(C)c2sc3cc(OC)ccc3c(=O)c12`: the growth in the test on NCI-H23 lung was 79.6%; with NCI-H226 lung, 73.5%; in the test on NCI-H322M lung, 76.1%; in the test on HOP-62 NSCLC, 62%; in the test with HOP-92 NSCLC, 55.8%; in the test on NCI-H522 lung, 62.6%. Besides, the growth is 59.4% with A549/ATCC NSCLC, 66.6% in the test on 786-0 renal and 48.9% in the test with COLO 205 colon.
For the molecule `C/C=C(/C)C(=O)OC1C=C(CO)C(=O)C(OC(=O)C2(C)OC2C)C1C(C)C` (stereo not given), the growth was -63.1% (active) with NCI-H23 lung; -36.4% (active) in the test with NCI-H226 lung; -3.37% (active) in the test with NCI-H322M lung; 0.921% (active) with HOP-62 NSCLC; -35.1% (active) in the test with HOP-92 NSCLC; -79.5% (active) in the test on NCI-H522 lung. For the same molecule, the growth with A549/ATCC NSCLC was -23.5% (active); with 786-0 renal it was -89.7% (active).
Regarding `COc1cc2oc(-c3ccc(NC(=O)c4ccccc4)cc3)cc(=O)c2c(OC)c1OC`, the growth in the test on NCI-H23 lung is 82.4%; in the test on NCI-H226 lung it was 85.4%; with NCI-H322M lung, 69.4%; in the test on HOP-62 NSCLC, 90.3%; in the test with HOP-92 NSCLC, 69.2%; in the test on NCI-H522 lung, 70.2%. Also, the growth in the test on A549/ATCC NSCLC was 80.3%; with 786-0 renal, 90.4%.
With `C[C@]12C=CC(=O)C=C1[C@@H](F)C[C@@H]1[C@@H]2[C@@H](O)C[C@@]2(C)[C@H]1CC[C@]2(O)C(=O)CO`, the growth in the test on NCI-H23 lung was 106%; with NCI-H226 lung, 90.6%; in the test on NCI-H322M lung, 113%; in the test on HOP-62 NSCLC, 104%; with HOP-92 NSCLC, 57.5%; with NCI-H522 lung it was 118%. For the same molecule, the growth is 63.5% in the test on A549/ATCC NSCLC, 108% in the test with 786-0 renal and 106% in the test on COLO 205 colon.
